{"source": "PubChem BioAssay", "note": "A number with no mark means an inactive call. Active and inactive are the calls of the source.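 How the source made its calls: active means thallium flux through the channel raised or lowered by more than 3 SD from vehicle-only wells, actives on both sides; inactive means the rest.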", "data": [{"test_system": "F380Y/beta2Delta", "assay": "BK channel mutant inhibitors and activators – cell-based, U2OS BacMam, thallium flux, beta subunits, selectivity assay, profiling panel (AID 1259406);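 further: initial slope of Thallos dye fluorescence rise after thallium is added; log ratio against the mean of 0.3% DMSO vehicle wells on the same plate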", "conditions": "U2OS BacMam BK variants, at 30 µM", "values": [{"smiles": "COC(=O)[C@H](c1ccccc1Cl)N1CCc2sccc2C1", "log fold change Tl+ flux": -0.0129}, {"smiles": "COc1ccc(/C=C/C(=O)Nc2ccccc2C(=O)O)cc1OC", "log fold change Tl+ flux": -0.0218}, {"smiles": "CC1=C(/C=C/C(C)=C/C=C/C(C)=C\\C(=O)O)C(C)(C)CCC1", "log fold change Tl+ flux": 0.000191}, {"smiles": "Cc1cccc(C)c1NC(=O)C1CCCCN1C", "note": "(configuration not stated)", "log fold change Tl+ flux": 0.00729}, {"smiles": "CN(C)c1nc(N(C)C)nc(N(C)C)n1", "log fold change Tl+ flux": 0.00703}, {"smiles": "CC[C@H]1OC(=O)[C@H](C)[C@@H](O[C@H]2C[C@@](C)(OC)[C@@H](O)[C@H](C)O2)[C@H](C)[C@@H](O[C@@H]2O[C@H](C)C[C@H](N(C)C)[C@H]2O)[C@](C)(OC)C[C@@H](C)C(=O)[C@H](C)[C@@H](O)[C@]1(C)O", "log fold change Tl+ flux": -0.0353}, {"smiles": "CNCCC(Oc1ccc(C(F)(F)F)cc1)c1ccccc1", "note": "(configuration not stated)", "log fold change Tl+ flux": "0.189 (active)"}, {"smiles": "CS(=O)(=O)c1ccc(C2=C(c3ccccc3)C(=O)OC2)cc1", "log fold change Tl+ flux": 0.00326}, {"smiles": "Cc1occc(=O)c1O", "log fold change Tl+ flux": 0.00122}, {"smiles": "Nc1ncnc2c1ncn2[C@@H]1O[C@H](CO)[C@@H](O)[C@@H]1O", "log fold change Tl+ flux": 0.00163}, {"smiles": "CC(C)NCC(O)COc1ccc(CC(N)=O)cc1", "note": "(configuration not stated)", "log fold change Tl+ flux": 0.00577}, {"smiles": "C[N+]1(C)CCCC(OC(=O)C(O)(c2ccccc2)c2ccccc2)C1", "note": "(configuration not stated)", "log fold change Tl+ flux": -0.0376}, {"smiles": "CC(C)NCC(O)COc1cccc2ccccc12", "note": "(configuration not stated)", "log fold change Tl+ flux": 0.058}, {"smiles": "CCc1ccc(CCOc2ccc(CC3SC(=O)NC3=O)cc2)nc1", "note": "(configuration not stated)", "log fold change Tl+ flux": 0.0296}, {"smiles": "CCCCC(=O)N(Cc1ccc(-c2ccccc2-c2nn[nH]n2)cc1)[C@H](C(=O)O)C(C)C", "log fold change Tl+ flux": 0.0113}, {"smiles": "C[C@H]1COc2c(N3CCN(C)CC3)c(F)cc3c(=O)c(C(=O)O)cn1c23", "log fold change Tl+ flux": 0.0117}, {"smiles": "O=[N+]([O-])c1cccc2cn[nH]c12", "log fold change Tl+ flux": -0.000818}, {"smiles": "COc1ccc(-c2cc(=O)c3c(OC)c(OC)c(OC)c(OC)c3o2)cc1OC", "log fold change Tl+ flux": 0.0292}, {"smiles": "CC(C(=O)O)c1ccc(-c2ccccc2)c(F)c1", "note": "(configuration not stated)", "log fold change Tl+ flux": -0.00435}]}, {"test_system": "F380Y/beta4", "assay": "BK channel mutant inhibitors and activators – cell-based, U2OS BacMam, thallium flux, beta subunits, selectivity assay, profiling panel (AID 1259406)", "conditions": "U2OS BacMam BK variants, at 30 µM", "values": [{"smiles": "COC(=O)[C@H](c1ccccc1Cl)N1CCc2sccc2C1", "log fold change Tl+ flux": 0.0282}, {"smiles": "COc1ccc(/C=C/C(=O)Nc2ccccc2C(=O)O)cc1OC", "log fold change Tl+ flux": -0.0244}, {"smiles": "CC1=C(/C=C/C(C)=C/C=C/C(C)=C\\C(=O)O)C(C)(C)CCC1", "log fold change Tl+ flux": -0.0711}, {"smiles": "Cc1cccc(C)c1NC(=O)C1CCCCN1C", "note": "(configuration not stated)", "log fold change Tl+ flux": 0.00629}, {"smiles": "CN(C)c1nc(N(C)C)nc(N(C)C)n1", "log fold change Tl+ flux": 0.0174}, {"smiles": "CC[C@H]1OC(=O)[C@H](C)[C@@H](O[C@H]2C[C@@](C)(OC)[C@@H](O)[C@H](C)O2)[C@H](C)[C@@H](O[C@@H]2O[C@H](C)C[C@H](N(C)C)[C@H]2O)[C@](C)(OC)C[C@@H](C)C(=O)[C@H](C)[C@@H](O)[C@]1(C)O", "log fold change Tl+ flux": 0.00789}, {"smiles": "CNCCC(Oc1ccc(C(F)(F)F)cc1)c1ccccc1", "note": "(configuration not stated)", "log fold change Tl+ flux": "0.225 (active)"}, {"smiles": "CS(=O)(=O)c1ccc(C2=C(c3ccccc3)C(=O)OC2)cc1", "log fold change Tl+ flux": -0.000569}, {"smiles": "Cc1occc(=O)c1O", "log fold change Tl+ flux": 0.0304}, {"smiles": "Nc1ncnc2c1ncn2[C@@H]1O[C@H](CO)[C@@H](O)[C@@H]1O", "log fold change Tl+ flux": 0.0319}, {"smiles": "CC(C)NCC(O)COc1ccc(CC(N)=O)cc1", "note": "(configuration not stated)", "log fold change Tl+ flux": 0.0375}, {"smiles": "C[N+]1(C)CCCC(OC(=O)C(O)(c2ccccc2)c2ccccc2)C1", "note": "(configuration not stated)", "log fold change Tl+ flux": 0.0149}, {"smiles": "CC(C)NCC(O)COc1cccc2ccccc12", "note": "(configuration not stated)", "log fold change Tl+ flux": 0.0503}, {"smiles": "CCc1ccc(CCOc2ccc(CC3SC(=O)NC3=O)cc2)nc1", "note": "(configuration not stated)", "log fold change Tl+ flux": 0.017}, {"smiles": "CCCCC(=O)N(Cc1ccc(-c2ccccc2-c2nn[nH]n2)cc1)[C@H](C(=O)O)C(C)C", "log fold change Tl+ flux": -0.00671}, {"smiles": "C[C@H]1COc2c(N3CCN(C)CC3)c(F)cc3c(=O)c(C(=O)O)cn1c23", "log fold change Tl+ flux": -0.0339}, {"smiles": "O=[N+]([O-])c1cccc2cn[nH]c12", "log fold change Tl+ flux": 0.0331}, {"smiles": "COc1ccc(-c2cc(=O)c3c(OC)c(OC)c(OC)c(OC)c3o2)cc1OC", "log fold change Tl+ flux": -0.0316}, {"smiles": "CC(C(=O)O)c1ccc(-c2ccccc2)c(F)c1", "note": "(configuration not stated)", "log fold change Tl+ flux": 0.0328}]}, {"target": "Calcium-activated potassium channel subunit alpha-1 (Homo sapiens) + Leucine-rich repeat-containing protein 26 (Homo sapiens) (UniProt Q12791+Q2I0M4)", "sequence (Q2I0M4 whole entry, looked up, one chain of several)": "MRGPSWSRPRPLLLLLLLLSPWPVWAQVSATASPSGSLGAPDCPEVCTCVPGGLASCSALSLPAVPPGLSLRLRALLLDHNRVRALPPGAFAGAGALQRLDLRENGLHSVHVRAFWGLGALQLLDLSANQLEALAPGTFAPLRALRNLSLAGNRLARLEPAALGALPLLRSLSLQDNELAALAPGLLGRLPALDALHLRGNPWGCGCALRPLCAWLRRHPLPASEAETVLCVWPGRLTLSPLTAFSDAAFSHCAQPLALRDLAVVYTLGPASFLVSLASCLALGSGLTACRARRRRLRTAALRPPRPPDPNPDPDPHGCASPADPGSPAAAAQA", "assay": "BK channel mutant inhibitors and activators – cell-based, U2OS BacMam, thallium flux, beta subunits, selectivity assay, profiling panel (AID 1259406)", "conditions": "U2OS BacMam BK variants, F380Y/Slo1WT/gamma1, at 30 µM", "values": [{"smiles": "COC(=O)[C@H](c1ccccc1Cl)N1CCc2sccc2C1", "log fold change Tl+ flux": -0.0336}, {"smiles": "COc1ccc(/C=C/C(=O)Nc2ccccc2C(=O)O)cc1OC", "log fold change Tl+ flux": -0.0322}, {"smiles": "CC1=C(/C=C/C(C)=C/C=C/C(C)=C\\C(=O)O)C(C)(C)CCC1", "log fold change Tl+ flux": "-0.0907 (active)"}, {"smiles": "Cc1cccc(C)c1NC(=O)C1CCCCN1C", "note": "(configuration not stated)", "log fold change Tl+ flux": 0.0131}, {"smiles": "CN(C)c1nc(N(C)C)nc(N(C)C)n1", "log fold change Tl+ flux": 0.0168}, {"smiles": "CC[C@H]1OC(=O)[C@H](C)[C@@H](O[C@H]2C[C@@](C)(OC)[C@@H](O)[C@H](C)O2)[C@H](C)[C@@H](O[C@@H]2O[C@H](C)C[C@H](N(C)C)[C@H]2O)[C@](C)(OC)C[C@@H](C)C(=O)[C@H](C)[C@@H](O)[C@]1(C)O", "log fold change Tl+ flux": -0.0843}, {"smiles": "CNCCC(Oc1ccc(C(F)(F)F)cc1)c1ccccc1", "note": "(configuration not stated)", "log fold change Tl+ flux": 0.0464}, {"smiles": "CS(=O)(=O)c1ccc(C2=C(c3ccccc3)C(=O)OC2)cc1", "log fold change Tl+ flux": 0.022}, {"smiles": "Cc1occc(=O)c1O", "log fold change Tl+ flux": 0.0152}, {"smiles": "Nc1ncnc2c1ncn2[C@@H]1O[C@H](CO)[C@@H](O)[C@@H]1O", "log fold change Tl+ flux": 0.0271}, {"smiles": "CC(C)NCC(O)COc1ccc(CC(N)=O)cc1", "note": "(configuration not stated)", "log fold change Tl+ flux": -0.00874}, {"smiles": "C[N+]1(C)CCCC(OC(=O)C(O)(c2ccccc2)c2ccccc2)C1", "note": "(configuration not stated)", "log fold change Tl+ flux": -0.0154}, {"smiles": "CC(C)NCC(O)COc1cccc2ccccc12", "note": "(configuration not stated)", "log fold change Tl+ flux": -0.019}, {"smiles": "CCc1ccc(CCOc2ccc(CC3SC(=O)NC3=O)cc2)nc1", "note": "(configuration not stated)", "log fold change Tl+ flux": 0.0101}, {"smiles": "CCCCC(=O)N(Cc1ccc(-c2ccccc2-c2nn[nH]n2)cc1)[C@H](C(=O)O)C(C)C", "log fold change Tl+ flux": 0.0422}, {"smiles": "C[C@H]1COc2c(N3CCN(C)CC3)c(F)cc3c(=O)c(C(=O)O)cn1c23", "log fold change Tl+ flux": 0.00221}, {"smiles": "O=[N+]([O-])c1cccc2cn[nH]c12", "log fold change Tl+ flux": 0.0381}, {"smiles": "COc1ccc(-c2cc(=O)c3c(OC)c(OC)c(OC)c(OC)c3o2)cc1OC", "log fold change Tl+ flux": "-0.341 (active)"}, {"smiles": "CC(C(=O)O)c1ccc(-c2ccccc2)c(F)c1", "note": "(configuration not stated)", "log fold change Tl+ flux": 0.0464}]}]}
